From PubChem BioAssay AID1159580 (chemical genetic matrix, 2015)
Where “and” joins values, the source holds several entries; their conditions need not be identical. Identical values can stand only once. In all, about 5,500 compounds went through this assay and about 2,000 (36%) were called active. About 18% were inconclusive and are not listed. Cut-off read from the data, not from the text of the source: active = normalized growth mostly below about 0.91 (no sharp cut-off); inconclusive = no clear call, values can overlap the other calls; inactive = mostly above about 0.92. The list shows a part of the results.

Assay: chemical genetic growth profiling, strain panel (AID 1159580);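 note: tested at 20 µM; growth read once vehicle control cultures reached saturation at 30 °C; 1 = growth at the plate median or of vehicle wells; lower values mean less growth of the strain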
Details: S. cerevisiae deletion strains, growth OD

Measured: normalized growth

CC1(C)O[C@@H]2CC3C4CCC5=CC(=O)C=C[C@]5(C)[C@@]4(F)[C@@H](O)C[C@]3(C)[C@]2(C(=O)CO)O1 (some centres not stated)
inactive: locus YAL013W, strain DEP1, stronger effect = lower value 1.02 | locus YAL021C, strain ccr4, stronger effect = lower value 0.99 | locus YAL026C, strain drs2, stronger effect = lower value 1 | locus YAL030W, strain snc1, stronger effect = lower value 0.996 | locus YBL061C, strain skt5, stronger effect = lower value 0.98 | locus YBR009C, strain hhf1, stronger effect = lower value 0.992 | locus YBR021W, strain FUR4, stronger effect = lower value 0.946 | locus YBR023C, strain chs3, stronger effect = lower value 0.993 | locus YBR171W, strain sec66, stronger effect = lower value 1 | locus YBR229C, strain ROT2, stronger effect = lower value 1.01 | locus YBR231C, strain swc5, stronger effect = lower value 0.987 | locus YBR279W, strain paf1, stronger effect = lower value 0.991 | locus YCL011C, strain gbp2, stronger effect = lower value 1.02 | locus YCL016C, strain dcc1, stronger effect = lower value 0.968 | locus YCL029C, strain bik1, stronger effect = lower value 1 | locus YCL061C, strain MRC1, stronger effect = lower value 1.01 | locus YCL069W, strain vba3, stronger effect = lower value 1.01 | locus YCR088W, strain abp1, stronger effect = lower value 1.01 | locus YDL005C, strain med2, stronger effect = lower value 1 | locus YDL035C, strain GPR1, stronger effect = lower value 1.01 | locus YDL040C, strain nat1, stronger effect = lower value 0.988 | locus YDL074C, strain BRE1, stronger effect = lower value 1.12 | locus YDL101C, strain DUN1, stronger effect = lower value 1.01 | locus YDL134C, strain PPH21, stronger effect = lower value 1.01 | locus YDL185W, strain tfp1, stronger effect = lower value 1.01 | locus YDL192W, strain arf1, stronger effect = lower value 1.01 | locus YDR001C, strain nth1, stronger effect = lower value 1 | locus YDR069C, strain doa4, stronger effect = lower value 0.998 | locus YDR101C, strain arx1, stronger effect = lower value 0.992 | locus YDR137W, strain rgp1, stronger effect = lower value 1.01 | locus YDR150W, strain NUM1, stronger effect = lower value 1.02 | locus YDR159W, strain sac3, stronger effect = lower value 0.928 | locus YDR162C, strain NBP2, stronger effect = lower value 1.01 | locus YDR195W, strain ref2 0.954 | locus YDR297W, strain sur2, stronger effect = lower value 0.997 | locus YDR318W, strain mcm21, stronger effect = lower value 0.987 | locus YDR334W, strain swr1, stronger effect = lower value 0.997 | locus YDR335W, strain msn5, stronger effect = lower value 1.02 | locus YDR388W, stronger effect = lower value 0.997 | locus YDR392W, strain spt3, stronger effect = lower value 0.884 | locus YDR502C, strain sam2, stronger effect = lower value 0.999 | locus YEL003W, strain gim4, stronger effect = lower value 0.991 | locus YEL037C, strain rad23, stronger effect = lower value 1.02 | locus YEL061C, strain CIN8 (second series), stronger effect = lower value 1 | locus YEL061C, strain CIN8, stronger effect = lower value 1.01 | locus YER015W, strain faa2, stronger effect = lower value 0.991 | locus YER016W, strain bim1, stronger effect = lower value 0.975 | locus YER110C, stronger effect = lower value 0.998 | locus YER111C, strain swi4, stronger effect = lower value 0.999 | locus YER155C, strain BEM2 (second series), stronger effect = lower value 0.983 | locus YER155C, strain BEM2, stronger effect = lower value 0.966 | locus YER167W, strain BCK2, stronger effect = lower value 1.01 | locus YFR010W, strain ubp6, stronger effect = lower value 1.01 | locus YGL078C, strain dbp3, stronger effect = lower value 1 | locus YGL086W, strain mad1, stronger effect = lower value 0.997 | locus YGL167C, strain pmr1, stronger effect = lower value 0.988 | locus YGL173C, strain kem1, stronger effect = lower value 0.98 | locus YGL227W, strain vid30, stronger effect = lower value 1.01 | locus YGL240W, strain doc1, stronger effect = lower value 0.953 | locus YGL248W, strain PDE1, stronger effect = lower value 1.01 | locus YGL253W, strain hxk2, stronger effect = lower value 1.02 | locus YGR078C, strain PAC10, stronger effect = lower value 1.03 | locus YGR135W, strain pre9, stronger effect = lower value 0.996 | locus YGR229C, strain SMI1, stronger effect = lower value 1.02 | locus YGR252W, strain gcn5, stronger effect = lower value 0.97 | locus YHR013C, strain ard1, stronger effect = lower value 0.956 | locus YHR027C, strain rpn1, stronger effect = lower value 1 | locus YHR030C, strain SLT2, stronger effect = lower value 1.01 and 0.993 | locus YHR079C, strain IRE1 (second series), stronger effect = lower value 0.989 | locus YHR079C, strain IRE1, stronger effect = lower value 0.989 | locus YHR094C, strain hxt1, stronger effect = lower value 0.994 | locus YHR129C, strain ARP1, stronger effect = lower value 1.01 | locus YHR142W, strain chs7, stronger effect = lower value 1.02 | locus YHR200W, strain rpn10, stronger effect = lower value 0.995 | locus YIL066C, strain RNR3, stronger effect = lower value 1.02 | locus YIL073C, strain SPO22, stronger effect = lower value 1.05 | locus YIL125W, strain kgd1, stronger effect = lower value 0.998 | locus YIR030C, strain dcg1, stronger effect = lower value 1.01 | locus YJL092W, strain hpr5, stronger effect = lower value 1 | locus YJL095W, strain BCK1 (second series), stronger effect = lower value 1 | locus YJL095W, strain BCK1, stronger effect = lower value 1.01 and 0.992 | locus YJL115W, strain asf1, stronger effect = lower value 0.993 | locus YJL129C, strain trk1, stronger effect = lower value 1.01 | locus YJL134W, strain LCB3, stronger effect = lower value 1.01 | locus YJL154C, strain vps35, stronger effect = lower value 0.999 | locus YJL164C, strain tpk1, stronger effect = lower value 0.994 | locus YJL166W, strain qcr8, stronger effect = lower value 0.996 | locus YJL168C, strain set2, stronger effect = lower value 0.993 | locus YJL187C, strain SWE1 (second series), stronger effect = lower value 1.02 | locus YJL187C, strain SWE1, stronger effect = lower value 0.976 | locus YJR043C, strain POL32, stronger effect = lower value 0.997 | locus YJR066W, strain TOR1, stronger effect = lower value 0.947
